# Measurements reported in the supplement of paper PMC4466140.
# Experiments:
# Experiment in all cases: SPOT peptide array binding signal intensity (averaged, normalized) (arbitrary units (background-subtracted, floor 0; scale differs between SH3 domains)); higher = stronger binding of the SH3 domain to the peptide
# [1] = target: AgAbp1
# Outline: (§1)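 Peptides were synthetic 15-mers on cellulose membranes, with every cysteine replaced by serine. They were incubated overnight at 4°C with GST-SH3 domains from four yeast species at 10 μg/ml in TBS-based blocking buffer. Binding signal, the replicate-averaged normalized and background-subtracted spot intensity, is in arbitrary units that differ between domains.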
# [2] = target: AgBbc1
# Outline: as §1
# [3] = target: AgBem1-D1
# Outline: as §1
# [4] = target: AgBzz1-D1
# Outline: as §1
# [5] = target: AgBzz1-D2
# Outline: as §1
# [6] = target: AgCyk3
# Outline: as §1
# [7] = target: AgFus1
# Outline: as §1
# [8] = target: AgHof1
# Outline: as §1
# [9] = target: AgHse1
# Outline: as §1
# [10] = target: AgLsb1
# Outline: as §1
# [11] = target: AgLsb4
# Outline: as §1
# [12] = target: AgMyo5
# Outline: as §1
# [13] = target: AgNbp2
# Outline: as §1
# [14] = target: AgRvs167
# Outline: as §1
# [15] = target: AgSho1
# Outline: as §1
# [16] = target: AgSla1-D1-D2
# Outline: as §1
# [17] = target: AgSla1-D3
# Outline: as §1
# [18] = target: CaAbp1-D1
# Outline: as §1
# [19] = target: CaAbp1-D2
# Outline: as §1
# [20] = target: CaBbc1
# Outline: as §1
# [21] = target: CaBem1-D1
# Outline: as §1
# [22] = target: CaBzz1-D1
# Outline: as §1
# [23] = target: CaBzz1-D2
# Outline: as §1
# [24] = target: CaCyk3
# Outline: as §1
# [25] = target: CaFus1
# Outline: as §1
# [26] = target: CaHof1
# Outline: as §1
# [27] = target: CaHse1
# Outline: as §1
# [28] = target: CaLsb1
# Outline: as §1
# [29] = target: CaLsb4
# Outline: as §1
# [30] = target: CaMyo5
# Outline: as §1
# [31] = target: CaNbp2
# Outline: as §1
# [32] = target: CaRvs167
# Outline: as §1
# [33] = target: CaRvs167-3
# Outline: as §1
# [34] = target: CaSho1
# Outline: as §1
# [35] = target: CaSla1-D1-D2
# Outline: as §1
# [36] = target: CaSla1-D3
# Outline: as §1
# [37] = target: ScAbp1
# Outline: as §1
# [38] = target: ScBbc1
# Outline: as §1
# [39] = target: ScBem1-D1
# Outline: as §1
# [40] = target: ScBzz1-D1
# Outline: as §1
# [41] = target: ScBzz1-D2
# Outline: as §1
# [42] = target: ScCyk3
# Outline: as §1
# [43] = target: ScFus1
# Outline: as §1
# [44] = target: ScHof1
# Outline: as §1
# [45] = target: ScHse1
# Outline: as §1
# [46] = target: ScLsb1
# Outline: as §1
# [47] = target: ScLsb2
# Outline: as §1
# [48] = target: ScLsb3
# Outline: as §1
# [49] = target: ScLsb4
# Outline: as §1
# [50] = target: ScMyo3
# Outline: as §1
# [51] = target: ScMyo5
# Outline: as §1
# [52] = target: ScNbp2
# Outline: as §1
# [53] = target: ScPex13
# Outline: as §1
# [54] = target: ScRvs167
# Outline: as §1
# [55] = target: ScSho1
# Outline: as §1
# [56] = target: ScSla1-D1-D2
# Outline: as §1
# [57] = target: ScSla1-D3
# Outline: as §1
# [58] = target: SpAbp1-D1
# Outline: as §1
# [59] = target: SpBbc1
# Outline: as §1
# [60] = target: SpBzz1-D1
# Outline: as §1
# [61] = target: SpBzz1-D2
# Outline: as §1
# [62] = target: SpCyk3
# Outline: as §1
# [63] = target: SpHof1
# Outline: as §1
# [64] = target: SpHof1-2
# Outline: as §1
# [65] = target: SpHof1-3
# Outline: as §1
# [66] = target: SpHse1
# Outline: as §1
# [67] = target: SpLsb1
# Outline: as §1
# [68] = target: SpLsb4
# Outline: as §1
# [69] = target: SpMyo1
# Outline: as §1
# [70] = target: SpNbp2
# Outline: as §1
# [71] = target: SpPex13
# Outline: as §1
# [72] = target: SpRvs167
# Outline: as §1
# [73] = target: SpSla1-D1-D2
# Outline: as §1
# [74] = target: SpSla1-D3
# Outline: as §1
binder,measurement,setting,value
VLRFLGFPLPIFEKG,SPOT peptide array binding signal intensity,[1],2
same,SPOT peptide array binding signal intensity,[2],≤ 0
same,SPOT peptide array binding signal intensity,[3],24.5
same,SPOT peptide array binding signal intensity,[4],15
same,SPOT peptide array binding signal intensity,[5],≤ 0
same,SPOT peptide array binding signal intensity,[6],≤ 0
same,SPOT peptide array binding signal intensity,[7],393
same,SPOT peptide array binding signal intensity,[8],9
same,SPOT peptide array binding signal intensity,[9],845
same,SPOT peptide array binding signal intensity,[10],7.75
same,SPOT peptide array binding signal intensity,[11],36
same,SPOT peptide array binding signal intensity,[12],0.5
same,SPOT peptide array binding signal intensity,[13],≤ 0
same,SPOT peptide array binding signal intensity,[14],1.67
same,SPOT peptide array binding signal intensity,[15],31
same,SPOT peptide array binding signal intensity,[16],3
same,SPOT peptide array binding signal intensity,[17],2
same,SPOT peptide array binding signal intensity,[18],4
same,SPOT peptide array binding signal intensity,[19],3.5
same,SPOT peptide array binding signal intensity,[20],≤ 0
same,SPOT peptide array binding signal intensity,[21],≤ 0
same,SPOT peptide array binding signal intensity,[22],≤ 0
same,SPOT peptide array binding signal intensity,[23],0.25
same,SPOT peptide array binding signal intensity,[24],≤ 0
same,SPOT peptide array binding signal intensity,[25],3750
same,SPOT peptide array binding signal intensity,[26],≤ 0
same,SPOT peptide array binding signal intensity,[27],35.8
same,SPOT peptide array binding signal intensity,[28],1
same,SPOT peptide array binding signal intensity,[29],≤ 0
same,SPOT peptide array binding signal intensity,[30],≤ 0
same,SPOT peptide array binding signal intensity,[31],129
same,SPOT peptide array binding signal intensity,[32],8.5
same,SPOT peptide array binding signal intensity,[33],22.2
same,SPOT peptide array binding signal intensity,[34],496
same,SPOT peptide array binding signal intensity,[35],4
same,SPOT peptide array binding signal intensity,[36],4
same,SPOT peptide array binding signal intensity,[37],1.5
same,SPOT peptide array binding signal intensity,[38],1.5
same,SPOT peptide array binding signal intensity,[39],11.5
same,SPOT peptide array binding signal intensity,[40],24
same,SPOT peptide array binding signal intensity,[41],14
same,SPOT peptide array binding signal intensity,[42],80.5
same,SPOT peptide array binding signal intensity,[43],404
same,SPOT peptide array binding signal intensity,[44],≤ 0
same,SPOT peptide array binding signal intensity,[45],2000
same,SPOT peptide array binding signal intensity,[46],≤ 0
same,SPOT peptide array binding signal intensity,[47],≤ 0
same,SPOT peptide array binding signal intensity,[48],≤ 0
same,SPOT peptide array binding signal intensity,[49],≤ 0
same,SPOT peptide array binding signal intensity,[50],0.5
same,SPOT peptide array binding signal intensity,[51],≤ 0
same,SPOT peptide array binding signal intensity,[52],19
same,SPOT peptide array binding signal intensity,[53],≤ 0
same,SPOT peptide array binding signal intensity,[54],≤ 0
same,SPOT peptide array binding signal intensity,[55],662
same,SPOT peptide array binding signal intensity,[56],3
same,SPOT peptide array binding signal intensity,[57],≤ 0
same,SPOT peptide array binding signal intensity,[58],1
same,SPOT peptide array binding signal intensity,[59],≤ 0
same,SPOT peptide array binding signal intensity,[60],3.5
same,SPOT peptide array binding signal intensity,[61],1
same,SPOT peptide array binding signal intensity,[62],3
same,SPOT peptide array binding signal intensity,[63],13.8
same,SPOT peptide array binding signal intensity,[64],5.5
same,SPOT peptide array binding signal intensity,[65],486
same,SPOT peptide array binding signal intensity,[66],1290
same,SPOT peptide array binding signal intensity,[67],≤ 0
same,SPOT peptide array binding signal intensity,[68],≤ 0
same,SPOT peptide array binding signal intensity,[69],≤ 0
same,SPOT peptide array binding signal intensity,[70],37.5
same,SPOT peptide array binding signal intensity,[71],5
same,SPOT peptide array binding signal intensity,[72],≤ 0
same,SPOT peptide array binding signal intensity,[73],3
same,SPOT peptide array binding signal intensity,[74],1
